Common to all, as to conditions: Compound concentration 20.0 uM
The target in assay [1] is Tyrosine-protein kinase ABL1 (Homo sapiens) (UniProt P00519).
For assay [2], the target named is Bromodomain-containing protein 4 (Homo sapiens) (UniProt O60885).
Assay [3] deals with Cyclin-dependent kinase 2 (Homo sapiens) (UniProt P24941).
Assay [4] concerns the target Casein kinase I isoform delta (Homo sapiens) (UniProt P48730).
In assay [5] the target is Glycogen synthase kinase-3 beta (Homo sapiens) (UniProt P49841).
Glycogen synthase kinase-3 beta (Homo sapiens), sequence (P49841 whole entry, looked up): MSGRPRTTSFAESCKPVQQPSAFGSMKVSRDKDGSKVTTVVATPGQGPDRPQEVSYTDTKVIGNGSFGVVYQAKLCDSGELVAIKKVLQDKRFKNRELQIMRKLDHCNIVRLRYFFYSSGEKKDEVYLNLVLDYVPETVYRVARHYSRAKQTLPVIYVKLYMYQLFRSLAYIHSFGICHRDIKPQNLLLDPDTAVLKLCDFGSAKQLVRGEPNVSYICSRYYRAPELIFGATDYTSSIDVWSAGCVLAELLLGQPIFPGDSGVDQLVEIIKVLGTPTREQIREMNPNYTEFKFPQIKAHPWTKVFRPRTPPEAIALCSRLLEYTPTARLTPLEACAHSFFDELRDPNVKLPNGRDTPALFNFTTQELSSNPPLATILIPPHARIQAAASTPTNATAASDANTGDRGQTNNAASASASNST
Assay [6] addresses Mitogen-activated protein kinase 1 (Homo sapiens) (UniProt P28482).
In assay [7] the target is T1, Aurora kinase A (Homo sapiens) (UniProt O14965).
T1 sequence (whole entry): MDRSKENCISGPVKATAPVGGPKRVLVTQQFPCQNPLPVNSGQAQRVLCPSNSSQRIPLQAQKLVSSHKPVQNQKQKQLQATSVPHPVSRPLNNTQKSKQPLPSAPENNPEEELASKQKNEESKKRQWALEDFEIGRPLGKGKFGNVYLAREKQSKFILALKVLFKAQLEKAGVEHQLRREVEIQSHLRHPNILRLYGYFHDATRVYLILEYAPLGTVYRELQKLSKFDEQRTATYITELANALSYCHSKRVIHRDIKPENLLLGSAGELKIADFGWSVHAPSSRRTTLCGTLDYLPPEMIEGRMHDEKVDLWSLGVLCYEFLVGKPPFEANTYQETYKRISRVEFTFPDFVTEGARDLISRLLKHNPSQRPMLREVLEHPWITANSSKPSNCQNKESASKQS

The target of assay [8] is T2, Transcription intermediary factor 1-alpha (Homo sapiens) (UniProt O15164).
T2 sequence (whole entry): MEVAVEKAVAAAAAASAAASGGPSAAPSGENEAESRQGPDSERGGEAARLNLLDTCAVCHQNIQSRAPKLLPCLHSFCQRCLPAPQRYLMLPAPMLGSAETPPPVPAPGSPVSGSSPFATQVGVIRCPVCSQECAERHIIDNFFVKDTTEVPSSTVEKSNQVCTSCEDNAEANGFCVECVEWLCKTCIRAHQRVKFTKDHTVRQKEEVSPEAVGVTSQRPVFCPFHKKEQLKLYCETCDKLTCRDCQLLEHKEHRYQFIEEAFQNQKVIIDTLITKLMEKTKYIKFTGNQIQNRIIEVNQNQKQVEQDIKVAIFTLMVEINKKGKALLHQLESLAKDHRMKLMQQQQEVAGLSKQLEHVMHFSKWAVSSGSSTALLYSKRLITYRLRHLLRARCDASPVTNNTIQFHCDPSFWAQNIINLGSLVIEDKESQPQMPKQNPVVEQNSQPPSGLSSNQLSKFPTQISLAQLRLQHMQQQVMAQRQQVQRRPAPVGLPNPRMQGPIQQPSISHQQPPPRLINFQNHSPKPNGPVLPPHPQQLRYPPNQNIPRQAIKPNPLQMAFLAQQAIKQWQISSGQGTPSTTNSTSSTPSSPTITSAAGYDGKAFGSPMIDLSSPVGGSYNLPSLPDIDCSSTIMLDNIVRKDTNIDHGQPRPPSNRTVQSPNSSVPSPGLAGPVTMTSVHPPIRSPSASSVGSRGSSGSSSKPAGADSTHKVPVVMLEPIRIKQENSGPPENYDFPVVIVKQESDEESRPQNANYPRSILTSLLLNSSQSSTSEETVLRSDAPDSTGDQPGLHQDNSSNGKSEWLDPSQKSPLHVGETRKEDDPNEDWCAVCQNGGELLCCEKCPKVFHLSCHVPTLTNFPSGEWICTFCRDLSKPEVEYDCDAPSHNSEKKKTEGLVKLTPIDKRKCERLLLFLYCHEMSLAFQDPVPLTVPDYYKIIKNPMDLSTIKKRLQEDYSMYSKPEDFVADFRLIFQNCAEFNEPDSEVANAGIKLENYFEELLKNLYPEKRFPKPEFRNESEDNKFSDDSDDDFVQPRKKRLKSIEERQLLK

Non-standard residues stand in square brackets, D forms with d. Residues, ends and D or L forms follow the SMILES beside them. Nle = CCCC[C@H](N)C(=O)O

Mitogen-activated protein kinase 1 (Homo sapiens), sequence (P28482 whole entry): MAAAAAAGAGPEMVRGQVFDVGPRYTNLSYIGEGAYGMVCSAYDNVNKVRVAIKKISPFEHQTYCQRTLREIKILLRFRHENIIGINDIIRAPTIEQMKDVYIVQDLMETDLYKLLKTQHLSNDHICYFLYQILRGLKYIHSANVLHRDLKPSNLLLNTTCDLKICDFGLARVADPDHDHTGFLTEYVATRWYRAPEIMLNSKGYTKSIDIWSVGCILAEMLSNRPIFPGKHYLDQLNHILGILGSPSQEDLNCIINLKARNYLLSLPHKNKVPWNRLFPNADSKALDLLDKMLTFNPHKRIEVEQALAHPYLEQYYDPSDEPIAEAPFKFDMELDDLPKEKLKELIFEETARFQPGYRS
Tyrosine-protein kinase ABL1 (Homo sapiens), sequence (P00519 whole entry): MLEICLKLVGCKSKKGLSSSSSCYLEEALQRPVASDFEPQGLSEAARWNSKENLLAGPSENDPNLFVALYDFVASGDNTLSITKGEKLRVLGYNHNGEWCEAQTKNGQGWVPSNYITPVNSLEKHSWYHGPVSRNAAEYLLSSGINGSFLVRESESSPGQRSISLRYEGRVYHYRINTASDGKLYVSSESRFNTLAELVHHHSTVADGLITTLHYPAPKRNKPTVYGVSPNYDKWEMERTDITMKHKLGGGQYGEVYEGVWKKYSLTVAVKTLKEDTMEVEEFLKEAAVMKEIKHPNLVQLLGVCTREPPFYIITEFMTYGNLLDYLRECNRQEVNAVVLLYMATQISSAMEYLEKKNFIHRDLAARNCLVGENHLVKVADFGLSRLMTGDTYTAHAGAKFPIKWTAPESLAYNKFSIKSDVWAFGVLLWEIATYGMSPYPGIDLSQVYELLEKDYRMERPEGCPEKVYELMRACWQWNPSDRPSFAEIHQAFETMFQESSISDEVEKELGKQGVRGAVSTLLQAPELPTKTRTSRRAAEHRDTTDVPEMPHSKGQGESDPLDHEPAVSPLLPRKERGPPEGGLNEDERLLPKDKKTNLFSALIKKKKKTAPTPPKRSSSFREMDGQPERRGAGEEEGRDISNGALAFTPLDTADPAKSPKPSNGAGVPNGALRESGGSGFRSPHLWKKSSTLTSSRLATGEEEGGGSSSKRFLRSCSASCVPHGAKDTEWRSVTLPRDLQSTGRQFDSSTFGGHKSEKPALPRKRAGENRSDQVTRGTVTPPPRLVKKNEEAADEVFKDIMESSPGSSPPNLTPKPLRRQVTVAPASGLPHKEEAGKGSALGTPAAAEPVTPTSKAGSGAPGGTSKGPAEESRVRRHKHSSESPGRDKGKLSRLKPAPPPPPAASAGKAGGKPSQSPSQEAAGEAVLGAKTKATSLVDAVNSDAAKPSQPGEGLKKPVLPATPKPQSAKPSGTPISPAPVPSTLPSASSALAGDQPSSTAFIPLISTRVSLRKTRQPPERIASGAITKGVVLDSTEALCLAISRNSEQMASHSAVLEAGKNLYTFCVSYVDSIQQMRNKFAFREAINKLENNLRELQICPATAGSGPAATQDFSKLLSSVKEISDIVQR
Casein kinase I isoform delta (Homo sapiens), sequence (P48730 whole entry, looked up, canonical isoform): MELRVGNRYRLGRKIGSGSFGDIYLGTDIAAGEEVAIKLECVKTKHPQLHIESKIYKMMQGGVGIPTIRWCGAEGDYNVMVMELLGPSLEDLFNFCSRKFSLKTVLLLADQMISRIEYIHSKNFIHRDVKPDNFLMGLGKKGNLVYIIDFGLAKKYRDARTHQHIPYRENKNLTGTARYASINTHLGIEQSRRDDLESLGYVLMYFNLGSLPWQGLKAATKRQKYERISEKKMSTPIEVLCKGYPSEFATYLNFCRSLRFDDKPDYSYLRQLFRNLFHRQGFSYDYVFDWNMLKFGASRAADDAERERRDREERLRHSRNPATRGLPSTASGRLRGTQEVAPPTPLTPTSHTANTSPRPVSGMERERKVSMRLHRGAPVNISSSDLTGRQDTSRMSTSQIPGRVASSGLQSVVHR

As to `NCCCOc1cc2ccccc2cc1C(=O)NCCOc1cc2ccccc2cc1C(=O)Nc1ccc(Cl)cc1O`, the ΔTm in assay [1] was 0.27 °C; in assay [2], -4.42 °C; in assay [3], -1.85 °C; in assay [4] it was 0.11 °C; in assay [5], -2.72 °C; in assay [6], -1.61 °C. Also, the figures for the ΔTm in assay [7] and in assay [8] were -3.9 °C and -0.59 °C, respectively.
In the case of `O=C(c1cc(Cc2n[nH]c(=O)c3ccccc23)ccc1F)N1CC(CNC2CC2)C1`, the ΔTm in assay [1] was 0.54 °C; in assay [2], -1.65 °C; in assay [3], 0.08 °C; in assay [4], -0.14 °C; in assay [5], -0.61 °C; in assay [6], 0.06 °C. Also, the ΔTm in assay [7] is -2.47 °C; in assay [8], 0.44 °C.
Consider `Cc1cc(OCCCNCC(C)(C)C(N)=O)ccc1Cc1c(O[C@@H]2O[C@H](CO)[C@@H](O)[C@H](O)[C@H]2O)n[nH]c1C(C)C`, for which the ΔTm was 0.7 °C in assay [1]; -2.92 °C in assay [2]; 0.08 °C in assay [3]; -0.08 °C in assay [4]; -0.66 °C in assay [5]; 0.38 °C in assay [6]. In addition, the ΔTm was -2.36 °C in assay [7] and 0.9 °C in assay [8].
`CCCC[C@@H](C=O)NC(=O)[C@H](CC(C)C)NC(=O)[C@H](CC(C)C)NC(C)=O` (Ac-Leu-Leu-[Nle]-aldehyde): the ΔTm was 0.18 °C in assay [1]; -2.71 °C in assay [2]; 0.09 °C in assay [3]; 0.12 °C in assay [4]; -0.45 °C in assay [5]; 0.06 °C in assay [6]. The figures for the ΔTm in assay [7] and in assay [8] were -1.13 °C and -1.21 °C, respectively.
In the case of `Cc1cc(C)cc(Oc2ccc(CNC(=O)[C@H](C)N)cc2C)c1`, the ΔTm in assay [1] was 1.83 °C; in assay [2] it was -1.81 °C; in assay [3], 0.25 °C; in assay [4], 0.15 °C; in assay [5] it was -1.22 °C; in assay [6] it was -0.21 °C. In addition, the ΔTm was -0.6 °C in assay [7] and -1.58 °C in assay [8].
Regarding `CC1(C)c2cccc(C(=O)NO)c2CN1c1cnc(C(F)(F)F)cn1`, the ΔTm in assay [1] is 0.41 °C; in assay [2], -2.93 °C; in assay [3] it was -2.1 °C; in assay [4] it was 0.64 °C; in assay [5], 0 °C; in assay [6] it was 0 °C. Further, the ΔTm is -2.98 °C in assay [7] and -1.07 °C in assay [8].
In the case of `Nc1nc(NC2CC2)cc(-c2cccc(Cl)c2Cl)n1`, the ΔTm in assay [1] is 0.77 °C; in assay [2], -2.44 °C; in assay [3], 0.2 °C; in assay [4] it was -0.46 °C; in assay [5], 0.36 °C; in assay [6] it was 0.25 °C. In addition, the results for the ΔTm in assay [7] and in assay [8] were -1.81 °C and 0.87 °C, respectively.
For `CCN(c1cc(C#CCN2CCOCC2)cc(C(=O)NCc2c(C)cc(C)[nH]c2=O)c1C)[C@H]1CC[C@H](N(C)CCOC)CC1`, the ΔTm in assay [1] is 0.47 °C; in assay [2], -1.47 °C; in assay [3], 0.53 °C; in assay [4], 0.46 °C; in assay [5], -0.17 °C; in assay [6], 0.04 °C. Further, the ΔTm was -0.54 °C in assay [7] and -0.98 °C in assay [8].
Regarding `CC(C)[C@H](NC(=O)OCc1ccccc1)C(=O)NC(CC(=O)O)C(=O)CF` (stereo partly drawn), the ΔTm in assay [1] was -0.18 °C; in assay [2], -3.41 °C; in assay [3], -0.73 °C; in assay [4], 0.1 °C; in assay [5], 0.35 °C; in assay [6] it was -0.08 °C. The figures for the ΔTm in assay [7] and in assay [8] were -2.03 °C and -1.64 °C, respectively.
With `CC(=O)N1CCN([C@H]2CCC[C@@H](NC(=O)c3cc4c(F)ccc(C)c4[nH]3)C2)CC1`, the ΔTm in assay [1] is 0.05 °C; in assay [2], -1.42 °C; in assay [3] it was 0.08 °C; in assay [4], 0.26 °C; in assay [5] it was -1.37 °C; in assay [6], 0.01 °C. Also, the ΔTm is -0.09 °C in assay [7] and -1.38 °C in assay [8].
For `FC(F)(F)Cn1cc(-c2ccncc2)c(-c2ccc(OCc3ccc4ccccc4n3)cc2)n1`, the ΔTm is 1.54 °C in assay [1]; -3.29 °C in assay [2]; 0.14 °C in assay [3]; 1.23 °C in assay [4]; -1.19 °C in assay [5]; 0.65 °C in assay [6]. Further, the ΔTm in assay [7] is 0.56 °C; in assay [8], -0.98 °C.

For the origin of these results see ChEMBL document CHEMBL5724796, “Tm Shift (DSF) assay results for EUbOPEN Chemogenomics Library” (2024).
